Bioassay records deposited in PubChem BioAssay by National Center for Advancing Translational Sciences (NCATS).
BAZ2B block – inhibitors of human BAZ2B bromodomain; AlphaScreen BAZ2B-H3K14Ac peptide displacement; Q9UIF8; 360,000 tested, 4.4% active; AID 504333; Potency, µM (highest dose often 114 µM), for inactives: top-dose activity change, negative = inhibition, hits mostly inhibitors; note: potency is the fitted concentration of half-maximal effect; % is set by controls: 0 for no effect and ±100 for the full control effect; nearly all actives have a fitted effect of over 60% in size
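AlphaScreen displacement: compounds (up to 110uM) incubated 30 min at room temperature with a preformed 50 nM BAZ2B/50 nM biotinylated H3K14Ac peptide complex in PBS pH 7.4 with Tween-20. Donor and acceptor beads at 10 ug/mL final added, 20 min light-protected before reading.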
CtBP-E1A blk – blocks the CtBP interaction with E1A. AlphaScreen GST-E1A/His-CtBP binding, 1536-well; hits give low values. activity change, % (concentration not given with the values). 340,000 tested, 0.49% active. AID 651724; in the data active = activity change below about -65%; inconclusive = mostly about -30% to -63%; note: % is set by controls: 0 for no effect and ±100 for the full control effect
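AlphaScreen with 125 nM GST-E1A and 125 nM His-CtBP (5X stocks) in Tris pH 8.0, 300 mM NaCl, BSA, Tween 20, TCEP. Compounds preincubated 2 h at 37 deg C, then glutathione donor/nickel acceptor beads added for 1 h at 37 deg C in dark.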
Six1-Eya2 blk – Six1/Eya2 interaction inhibition; Q15475+O00167; 360,000 tested, 0.56% active; activity change, % (test concentration not listed); AlphaScreen GST-Six1/His-Eya2 binding, biochemical; hits give low values; AID 651725; in the data active = activity change below about -65%; inconclusive = mostly about -30% to -63%; note: % is set by controls: 0 for no effect and ±100 for the full control effect
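AlphaScreen luminescence read after one hour at 37 °C in darkness. Pin-transferred compounds met GST-Six1 and His-Eya2 protein (5X stock 250 nM/500 nM) plus glutathione donor and Ni-chelate acceptor beads (5X, 50 ug/mL).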
HP1b binding inh – blocks HP1-beta chromodomain binding to methylated histone tails; P83916; AlphaScreen HP1-beta / biotin-H3K9me3 peptide binding; Potency, µM (series often up to 114 µM), for inactives: at the highest dose activity change, negative = inhibition, usual class: inhibitors; 390,000 tested, 0.56% active; note: potency is the fitted concentration of half-maximal effect; nearly all actives have a fitted effect of over 70% in size
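Compound inhibition of the preformed complex between 50 nM HP1-beta and 50 nM biotinylated H3K9me3 peptide was read by AlphaScreen. Buffer was PBS pH 7.4 with 0.01% Tween-20. Incubations ran 30 min at room temperature, with 10 ug/mL donor/acceptor beads.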
JMJD2A Tudor inh – inhibitors of human JMJD2A Tudor domain | O75164 | AlphaScreen JMJD2A-Tudor / H3K4me3 peptide binding | Potency, µM (highest dose often 114 µM), without a hit: at the top dose activity change, negative = inhibition, hits mostly inhibitors | 390,000 tested, 4.4% active | AID 504339; note: potency is the fitted concentration of half-maximal effect; % is set by controls: 0 for no effect and ±100 for the full control effect; nearly all actives have a fitted effect of over 50% in size
G9a inh – G9a (human) methyltransferase inhibition; G9a H3K9 monomethylation, AlphaScreen, 2 h; Q96KQ7; AID 504332; 350,000 tested, 8.8% active; Potency, µM (doses to about 102 µM), without a hit: at the top dose activity, negative = inhibition, most hits filed as inhibitors; note: potency is the fitted concentration of half-maximal effect; % is set by controls: 0 for no effect and ±100 for the full control effect; nearly all actives have a fitted effect of over 75% in size
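Readings reflect AlphaScreen signal from monomethyl-H3K9 antibody detection. HMT at 20 nM; substrate b-H3K9 500 nM; cofactor SAM 20 uM; 2 h RT reaction; compounds tested as titrations in qHTS with 15 min preincubation.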
* hit, by the source's call; ? = inconclusive; / = not tested or not shown; [ ] = another dose, or the depositor's remark. Shown are actives, neighbours in structure and some others; about 10% of the full set was active somewhere. Unless noted, calls come from the whole dose curve; as a rule, active = well fitted inhibition curve with a large enough effect; inconclusive = small, poorly fitted or top-dose-only effect; inactive = no such curve, though single readings can be large or run the other way.

SMILES | BAZ2B block | CtBP-E1A blk | Six1-Eya2 blk | HP1b binding inh | JMJD2A Tudor inh | G9a inh
O=C(O)CCS(=O)(=O)c1cccc2cccnc12 | -4% | 0 | -6 | 2% | -1% | ?
O=C(c1ccco1)N1CCC2(CCCN(Cc3ccncc3)C2)CC1 | / | / | / | / | / | -6%[12.7 µM]
CSC1=NSC2=NC(=O)/C(=C/c3coc4ccc(O)cc4c3=O)C(=N)N12 | ? | -6 | -67* | -22% | ? | ?
CCOCCCn1c(SCC(=O)OCC)nc2c(sc3ccccc32)c1=O | 6% | / | / | 91% | 9% | 12%[59 µM]
CC(C)(C)OC(=O)N1CCC[C@H]1C(=O)N1CCC[C@H]1C(=O)NCc1ccncc1 | / | -1 | 1 | / | / | /
COc1cccc(OC)c1-c1nn2c(-c3ccco3)nnc2s1 | 5% | 8 | 0 | 31% | -2% | 35µM*
CCOc1ccc(N=c2scc(-c3ccc(OC)cc3)n2CCO)cc1 | ? | -21 | -26 | -21% | ? | 2.8µM*
CCOc1ccc(NC(=O)CN(C)C(=O)c2cc([N+](=O)[O-])ccc2Sc2ccccc2)cc1OCC | / | -1 | -29 | -6% | ? | /
CCOc1ccc2nc(SCC(=O)NCc3ccc(OC)cc3)[nH]c2c1 | 6% | 3 | -3 | 29% | 13% | 8%
CCOC(=O)c1sc(NC(=O)CCC(=O)O)nc1C | 1% | 4 | -2 | -18% | -11% | -5%
COCCNC(=S)N/N=C(\C)c1ccccc1O | 10µM* | ? | -69* | 27% | -10% | 22%[59 µM]
CN1CCN(C2=C(Cl)C(=O)N(c3ccc(Cl)cc3)C2=O)CC1 | / | 88 | 21 | 26% | 40µM* | 5µM*
Cc1ccc(NC(=O)C2=C(O)c3sccc3N(C)S2(=O)=O)cc1 | 1% | 2 | 4 | 17% | ? | -9%[12.7 µM]
CCN1CCN(c2ccc(S(=O)(=O)N3CCCCC3)cc2NC(=O)c2ccc(C)o2)CC1 | -7% | -6 | -19 | -6% | -23% | 40µM*
NS(=O)(=O)c1ccc(CCNC(=O)CN2CCN(Cc3cccc4ccccc34)CC2)cc1 | -1% | 2 | -7 | 19% | -4% | 19%
Nc1ccc2oc(Cc3ccc(Cl)cc3)nc2c1 | -37% | / | / | -19% | ? | 13µM*
CCOc1ccccc1NC(=O)c1c(NCc2ccc(C)o2)sc2c1CCCCC2 | -19% | / | / | -14% | ? | 5µM*
COc1ccc(CNC(=O)c2ccc(SC)cc2OC)cc1 | -5% | 9 | -4 | 35% | 5% | 16%[59 µM]
CNC(=O)[C@H]1O[C@@H](n2cnc3c(NCc4ccc(N)cc4)ncnc32)[C@H](O)[C@H]1O | / | / | / | / | / | 46%[12.7 µM]
O=C1NC2CCCCC2C(=O)N1OS(=O)(=O)c1ccccc1 (stereo not given) | / | 0 | 0 | 50µM* | ? | /
Cn1cccc1C(=O)NC(=O)CSc1cccc[n+]1[O-] | -37% | 2 | -1 | 13% | -10% | 28µM*
O=C1Cc2cc(S(=O)(=O)N3CCN(c4ccc(O)cc4)CC3)ccc2N1 | / | / | / | / | 126µM* | /
Cc1cccc(C(=O)Nc2nnc(-c3cccnc3)o2)c1 | 50µM* | -1 | -27 | 17% | ? | 36%
O=C(Cn1cncn1)N1CCN(c2ccc(F)cc2)CC1 | 6% | 4 | -1 | 45% | -14% | /
CC(=O)Nc1c(C(=O)Nc2ccccc2F)oc2ccccc12 | -32% | / | / | 39% | 9% | 19%[59 µM]
C[C@H](NC(=O)[C@@H]1Cc2ccccc2CN1)C(=O)NC1CCCC1 | -38% | / | -1 | 35% | -5% | 79µM*
COc1ccc(C(=O)Nc2cc(S(=O)(=O)c3ccc(Cl)cc3)c(O)c(C)c2C)cc1 | -15% | / | / | 36% | -5% | -3%[59 µM]
